Measured values taken from the supplement of paper PMC12340641.
Where a name gives a salt, the structure may show the parent alone. ± gives the standard deviation of the averaged measurements.

Assays:
[1] = target: IKZF1 (dCK*-IKZF1 fusion in HEK293FT) (UniProt Q13422); assay: inhibition of IKZF1 HTRF signal (DMSO = 0%, pomalidomide 10 uM = 100%); higher = lower IKZF1 protein level; conditions: compound concentration: 5 uM, overnight (~20 h)
Outline: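 HEK293FT cells stably expressing a dCK*-IKZF1 fusion (2000/well, 384-well) were treated overnight at 37 °C with 5 μM compound in single wells. They were then lysed 30 min at room temperature, and lysate was incubated overnight with a commercial HTRF total-IKZF1 antibody kit. The time-resolved FRET ratio (665/620 nm) was background-subtracted. Percent inhibition of IKZF1 signal was normalised per plate to vehicle (0%) and a reference degrader (100%).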

HEK293FT dCK*-only = assay: relative growth in counter assay (no AraC = 100%, AraC + DMSO = 0%); higher = more growth rescue independent of IKZF1; conditions: compound concentration: 5 uM; AraC concentration: 0.3 uM; overnight pretreatment + 4 days AraC
Outline: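 In 384-well plates, 300 HEK293FT cells per well expressing an engineered kinase construct alone got 5 μM compound 2 h after seeding. After overnight at 37 °C, 0.3 μM nucleoside suicide substrate plus medium was applied for 4 days. Counting of Hoechst 33342-stained nuclei by imaging on day 5 was normalised per plate, with 100% for no-substrate wells and 0% for substrate plus vehicle.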

HEK293FT dCK*-IKZF1 = assay: relative growth recovery (pomalidomide 10 uM = 100%, DMSO = 0%); higher = more growth rescue (IKZF1 fusion degradation); conditions: compound concentration: 5 uM; AraC concentration: 0.3 uM; overnight pretreatment + 4 days AraC
Outline: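 On day 5, whole-well imaging was used to count Hoechst 33342-stained nuclei of HEK293FT cells stably carrying a deoxycytidine kinase–IKZF1 fusion. These cells had received 5 μM compound 2 h after seeding, followed after overnight at 37 °C by a nucleoside suicide substrate at 0.3 μM plus medium for 4 days. Growth recovery was normalised on each plate against a reference degrader and vehicle, which defined 100% and 0%, and values are duplicate means from separate days.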

IKZF1 (dCK*-IKZF1 fusion in HEK293FT), sequence (Q13422 whole entry, looked up, the tested form may be a part): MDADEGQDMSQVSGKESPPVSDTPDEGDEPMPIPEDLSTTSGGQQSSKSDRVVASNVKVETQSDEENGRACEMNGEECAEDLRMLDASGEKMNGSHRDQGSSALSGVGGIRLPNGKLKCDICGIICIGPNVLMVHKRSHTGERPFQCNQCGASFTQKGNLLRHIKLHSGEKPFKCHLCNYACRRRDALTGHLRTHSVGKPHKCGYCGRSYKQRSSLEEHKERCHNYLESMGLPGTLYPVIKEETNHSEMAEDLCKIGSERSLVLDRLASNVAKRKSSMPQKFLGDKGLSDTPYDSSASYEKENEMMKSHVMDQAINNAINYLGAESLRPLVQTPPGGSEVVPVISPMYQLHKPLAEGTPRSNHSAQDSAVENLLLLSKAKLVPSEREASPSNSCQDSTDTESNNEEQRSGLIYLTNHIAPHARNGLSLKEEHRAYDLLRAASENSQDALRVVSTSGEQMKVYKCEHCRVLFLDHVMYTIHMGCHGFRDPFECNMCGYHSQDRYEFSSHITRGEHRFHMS

SMILES	inhibition of IKZF1 HTRF signal [1] [%]	relative growth in counter assay (HEK293FT dCK*-only) [%]	relative growth recovery (HEK293FT dCK*-IKZF1) [%]
O=C1Nc2ccc(Cl)cc2[C@@](C#CC2CC2)(C(F)(F)F)O1 [Efavirenz]	19.7	3.1	2.08
O=c1[nH]c(=O)n([C@H]2C[C@H](O)[C@@H](CO)O2)cc1F [Floxuridine]	14.5	-29.6	-9.7
CN(C)CCOC1=Cc2ccccc2Sc2ccc(Cl)cc21 [zotepine]	-37.7	2.78	-1.67
C=C1C(=O)O[C@H]2[C@H]1CC/C(C)=C/CC[C@@]1(C)O[C@@H]21 [parthenolide]	-47.4	-33	-10.5
O=C(/C=C/c1cccnc1)c1ccncc1	-25	-28.4	-6.42
C/C(=N/Nc1nnc2c(n1)[nH]c1c(C)cccc12)c1ccccn1	45.9	-33	-12.6
CCSc1ccc2c(c1)N(CCCN1CCN(C)CC1)c1ccccc1S2 [thiethylperazine]	24.1	-4.22	1.55
O=C(Nc1cc(C(F)(F)F)cc(C(F)(F)F)c1)Nc1c(Br)cc(Br)cc1-c1nnn[nH]1	-17	-2.42	-4.01
O=C1CN(/N=C/c2ccc(-c3ccc([N+](=O)[O-])cc3)o2)C(=O)N1 [dantrolene]	27.9	-3.99	4.57
CNC[C@H](O)c1ccc(O)c(O)c1 [Epinephrine (L-(-)-Epinephrine-(+)-Bitartrate)]	-25.3	-10.5	-3.19
CSc1nc2cc(Cl)c(Oc3cccc(Cl)c3Cl)cc2[nH]1	-43	2.75	0.015
CCCCC1C(=O)N(c2ccccc2)N(c2ccc(O)cc2)C1=O (centres undefined)	-36.3	-34.9	-12.7
CCCCCCCCN=c1ccn(CCCCCCCCCCn2ccc(=NCCCCCCCC)cc2)cc1 [Octenidine Dihydrochloride]	64.7	-35.3	-14.7
Nc1ccc(S(=O)(=O)Nc2ncccn2)cc1	-27.2	-9.24	2.56
CCNC(=O)Nc1ccc(-c2nc3c(c(N4CCOC[C@@H]4C)n2)CCN(C2COC2)C3)cc1	68.5	-31.5	-12.3
C=CCNc1c(O)cc2c(O)c1C[C@@H](C)C[C@H](OC)[C@H](O)[C@@H](C)/C=C(\C)[C@H](OC(N)=O)[C@@H](OC)/C=C\C=C(/C)C(=O)N2 [Retaspimycin (Hydrochloride)]	-31	-34.5	-10.9
COc1cc(C(=O)NS(=O)(=O)c2ccccc2C)ccc1Cc1cn(C)c2ccc(NC(=O)OC3CCCC3)cc12 [Zafirlukast]	-43.3	-15.2	-5.17
NC(=O)Nc1sc(-c2ccc(F)cc2)cc1C(N)=O	-33.5	-26.8	-9.27
COc1cccc2c(O)c3c(O)c4c(c(O)c3c(O)c12)=C(O[C@H]1C[C@H](N)[C@@H](O)[C@H](C)O1)C[C@](O)(C(=O)CO)C=4 [Epirubicin HCl]	24	-34.6	-13.6

SMILES	inhibition of IKZF1 HTRF signal [1] [%]	relative growth in counter assay (HEK293FT dCK*-only) [%]	relative growth recovery (HEK293FT dCK*-IKZF1) [%]
CCOC(=O)Nc1ccc2c(c1)N(C(=O)CN(C)C)c1ccccc1CC2 [Tiracizine]	1.99	0.34	-0.145
Cc1coc2c1C(=O)C(=O)c1c-2ccc2c(C)cccc12 [Tanshinone I]	-2.3	-6.51	-3.83
CN1CCC(=C2c3ccccc3Sc3ccccc32)CC1	-29.9	-4.99	-1.33
COC(=O)C1=C(C)NC(C)=C([N+](=O)[O-])C1c1ccccc1C(F)(F)F (racemic)	-43.6	-7.91	-0.605
COc1cc(N2CCN(CCOCCOCCNC(=O)CNc3cccc4c3C(=O)N(C3CCC(=O)NC3=O)C4=O)CC2)ccc1Nc1ncc(Cl)c(Nc2ccccc2S(=O)(=O)C(C)C)n1 (centres undefined)	34.1	-27.8	-4.32
CCC1/C=C(\C)CC(C)CC(OC)C2OC(O)(C(=O)C(=O)N3CCCCC3C(=O)OC(/C(C)=C/C3CCC(O)C(OC)C3)C(C)C(O)CC1=O)C(C)CC2OC (centres undefined) [Ascomycin (FK520)]	4.12	22.2	13.5
CC(C)c1ccc(NC(=O)Cn2cnc3c2c(=O)n(C)c(=O)n3C)cc1	12.2	-3.63	-1.03
Cc1cccc(C)c1NC(=O)C(C)N (centres undefined) [Tocainide]	20.5	-12.9	-3.04
O=C(NCC1CCCCN1)c1cc(OCC(F)(F)F)ccc1OCC(F)(F)F (centres undefined) [flecainide]	-38	-3.96	0.135
C1CCC(C(CC2CCCCN2)C2CCCCC2)CC1 (centres undefined)	11.6	-1.13	-2.33
COc1cc(/C=C2\CCC/C(=C\c3ccc(O)c(OC)c3)C2=O)ccc1O [cyclovalone]	-30.9	-31.6	2.27
COC(=O)Nc1nc2cc(SC(C)C)ccc2[nH]1 [methiazole]	36.1	-32.7	-10.8
FC(F)(F)c1ccccc1-c1cc(C(F)(F)F)c2[nH]c(C3=NOC4(CCCCC4)C3)nc2c1	28.1	-7.93	-3.06
COc1ccc(CCCOC(Cn2ccnc2)c2ccc(OC)cc2)cc1 (centres undefined)	-18.7	-32.6	-9.78
OCCN1CCN(CCCN2c3ccccc3Sc3ccc(Cl)cc32)CC1 [Perphenazine]	0.695 ± 0.86	7.41 ± 5.6	2.98 ± 1
Clc1ccc(COC(Cn2ccnc2)c2ccc(Cl)cc2Cl)c(Cl)c1 (centres undefined) [Miconazole]	20.3	1.72	3.22
COc1cc(C(=O)NS(=O)(=O)c2ccccc2C)ccc1Cc1cn(C)c2ccc(NC(=O)OC3CCCC3)cc12 [Zafirlukast (Accolate)]	-6.19	0.38	0.805
COc1cc([C@@H]2c3cc4c(cc3[C@@H](O[C@@H]3O[C@@H]5COC(c6cccs6)O[C@H]5[C@H](O)[C@H]3O)[C@H]3COC(=O)C23)OCO4)cc(OC)c1O (some centres undefined) [Teniposide]	-45.1	-34.3	-12.5
Cc1ccccc1N=Nc1ccc(N=Nc2c(O)ccc3ccccc23)c(C)c1 [Solvent Red 24]	13.9	-1.17	-0.495
